Source: PubChem BioAssay
D2 ag-1: D2 dopamine receptor (human) agonism. P14416. HEK293 T-REx D2 cells, calcium flux agonist mode. activation, % at 2 µM. 0.53% of 340,000 active;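 active = activation over 3 SD above normal in the single-dose calcium agonist read, cut at about 30% in these data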; also: 0% is about no effect
Target sequence (P14416 whole entry, looked up): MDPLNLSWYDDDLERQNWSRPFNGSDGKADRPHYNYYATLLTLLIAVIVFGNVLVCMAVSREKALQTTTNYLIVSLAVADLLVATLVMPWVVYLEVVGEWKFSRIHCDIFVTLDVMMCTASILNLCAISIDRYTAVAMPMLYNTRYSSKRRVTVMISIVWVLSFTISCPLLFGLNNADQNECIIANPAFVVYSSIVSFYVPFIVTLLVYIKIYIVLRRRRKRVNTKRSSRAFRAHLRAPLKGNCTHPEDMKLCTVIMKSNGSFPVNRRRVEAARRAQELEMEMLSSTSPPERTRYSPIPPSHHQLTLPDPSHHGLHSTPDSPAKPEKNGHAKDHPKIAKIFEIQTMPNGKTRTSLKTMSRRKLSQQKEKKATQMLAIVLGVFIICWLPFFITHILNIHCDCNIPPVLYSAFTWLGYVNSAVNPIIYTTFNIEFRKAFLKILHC
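HEK293 Trex D2 cells, tetracycline-induced, o/n 30 C 5% CO2; no-wash Ca dye, RT 30–90 min; 10-cycle baseline, 23 nl cpd added, kinetic Ca read 180 s; agonist hits = positive Ca response.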
D2 PAM-1: positive allosteric modulators of human D2 dopamine receptor; DiscoveRx D2 beta-arrestin cells, luminescence, 90 min; 100% = 57 uM dopamine signal; potentiation, % (concentration not given with the values); 0.23% of 360,000 active; AID 624464; in the data active = potentiation above about 50%; inconclusive = mostly about 30% to 49%
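PathHunter beta-arrestin assay in DiscoveRx D2 cells. Compounds were added with an EC20 of dopamine (50 nM final) for 90 min at 37 deg C. Luminescence was read 1 h after detection reagent, with 57 uM dopamine as the EC100 control.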
D2 antag: antagonists of human D2 dopamine receptor; inhibition, % at 10 µM; HEK293 TREx D2 cells, calcium flux, dopamine EC80; P14416; 2% of 340,000 active; in the data active = inhibition above about 30%; inactive = below that, where a call was filed; also: 0% is about no effect
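Cells plated overnight at 30 C with tetracycline; no-wash calcium dye, 30–90 min RT; 10 s baseline; compound pinned; 180 s read; EC80 dopamine added; another 180 s read.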
D2 ag-2: human D2 receptor agonism in beta-arrestin assay. P14416. DiscoveRx PathHunter D2 beta-arrestin, luminescence, 90 min; 100% = 57 uM dopamine signal. activation, % (no concentration beside the values). 0.084% of 360,000 active; in the data active = activation above about 40%; inconclusive = between about 15% and that limit
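Agonist mode: compounds alone added to overnight-plated D2 PathHunter cells for 90 min at 37 C, with 57 uM final dopamine (EC100) defining full response. Beta-arrestin recruitment detected by chemiluminescent reagent, read after 1 h at ambient temperature.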
D2 PAM-2: D2 dopamine receptor (human) potentiation. P14416. HEK293 T-REx D2, calcium flux, EC20 dopamine potentiation. potentiation, % at 10 µM. 0.34% of 340,000 active;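 active = potentiation over 3 SD above the plate norm, cut at about 30% in these data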; also: 0% is about no effect
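Cells plated with tetracycline inducer and held overnight at 30 C; calcium dye loaded 30–90 min at room temperature; baseline taken, compound added and read 180 s; EC20 dopamine then added and read 180 s.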
* hit, by the source's call; ? = inconclusive; . = no result shown. This is a sample that favours compounds with a hit; in the whole collection about 2.4% have one here.

SMILES	D2 ag-1	D2 PAM-1	D2 antag	D2 ag-2	D2 PAM-2
CC1(C(=O)NS(=O)(=O)Cc2ccccc2)CCN1C(=O)Cc1ccccc1Cl (stereo unspecified)	.	-4	.	-4	.
CCS(=O)(=O)c1ccccc1C(=O)NC1CCCc2ccccc21 (stereo unspecified)	-2	-5	12	3	7
O=c1c2ccccc2[nH]c(=S)n1CCN1CCN(Cc2ccccc2)CC1	0	-22	52*	-4	-29
Cc1ccc(OCC(=O)N2CCN(C(=O)c3ccco3)CC2)cc1	0	-2	-4	-2	1
Cc1noc(Cn2c(=O)c3ccccc3n(CC(=O)Nc3ccc(Cl)cc3)c2=O)n1	.	.	.	.	-4
O=C1COc2ccc(C(=O)COC(=O)c3ccccc3[N+](=O)[O-])cc2N1	.	-12	.	2	0
O=C(COC(=O)C1CCN(c2ccc(C(F)(F)F)cn2)CC1)Nc1ncc(Cl)cc1Cl	0	-1	35*	-1	1
CCCC(c1nnnn1C(C)(C)CC)N(Cc1ccco1)Cc1cc2ccc(OC)cc2[nH]c1=O (stereo unspecified)	0	-13	-4	-3	36*
CCCN(CCC)c1cc(C)nc2nc(-c3ccc(Cl)cc3)nn12	0	.	.	.	4
CNS(=O)(=O)c1ccc(C(C)(C)C)cc1	1	-2	65*	-2	-24
CCOc1cc(C(=O)Nc2ccc([N+](=O)[O-])cn2)cc(OCC)c1OCC	0	-10	69*	-5	-31
CCOC(=O)c1cc2n(c1/N=C/N(C)C)-c1ccccc1C2=O	36*	-4	15	-4	4
S=c1[nH]nc(C2CCCCC2)n1/N=C/c1ccc(Cl)cc1	0	-4	5	4	-4
COc1ccc(-c2cc3c(=O)n(CC(=O)Nc4ccccc4C(F)(F)F)ccn3n2)cc1OC	-3	.	.	.	-11
CC(C)(C)c1nc2c(C#N)c(-c3ccc(Cl)cc3)ccn2n1	1	68*	-26	?	0
c1cncc(CSc2ccc(-c3cccnc3)nn2)c1	1	3	12	2	3
Cc1sc2nc(C3CC3)nc(SCC(=O)N3CCCc4ccccc43)c2c1C	0	.	3	.	3
CC(CSc1nnnn1-c1ccccc1)Cn1c(N2CCCC2)nc2c1c(=O)[nH]c(=O)n2C (stereo unspecified)	1	-11	-10	-4	6
CCN1CCN(C(=O)CS(=O)Cc2nc(-c3ccc(OC)cc3)oc2C)CC1 (stereo unspecified)	0	-4	40*	-5	-14
CCc1ccc(-c2cc(C)no2)cc1S(=O)(=O)Nc1cccc(CN2CCCC2)c1	0	-28	10	-5	1
O=c1nc2ccccc2c2n1CC(CN1CCN(C(c3ccccc3)c3ccccc3)CC1)N2 (stereo unspecified)	-1	-16	47*	-1	-27
O=C(Nc1ccc(N2CCOCC2)cc1)c1ccc(Br)o1	0	-2	71*	1	5
OC(COc1ccc(Cl)cc1)CN1CCN(c2cccc(Cl)c2)CC1 (stereo unspecified)	2	-16	73*	3	-22
O=C(Oc1ccc(-c2nnco2)cc1)N1CCCCC1	1	-9	16	-2	34*
COc1ccc(S(=O)(=O)Nc2ccc(S(=O)(=O)Nc3nccs3)cc2)cc1	0	1	50*	-2	-1
SMILES	D2 ag-1	D2 PAM-1	D2 antag	D2 ag-2	D2 PAM-2
COc1ccc(NC(=O)c2ccc(-c3ccccc3C(F)(F)F)o2)cc1	0	-32	49*	-3	-23
O=C(N/N=C/c1ccc(N2CCCC2)c([N+](=O)[O-])c1)c1cccnc1	1	-4	41*	-1	-17
COC(=O)C(N)Cc1ccc(Cl)cc1 (stereo unspecified)	-1	-2	-8	-6	13
COc1ccc(OC)c(C2C3=C(CCCC3=O)Nc3c2c(=O)n(C)c(=O)n3C)c1 (stereo unspecified)	1	-11	29	0	32*
Cc1ccc(S(=O)(=O)Nc2cccc(C(=O)NCC(c3ccccc3)N(C)C)c2)cc1F (stereo unspecified)	0	-4	79*	-3	-28
CC(O)(c1ccc(F)c(F)c1)c1nc(-c2ccccc2)cs1 (stereo unspecified)	.	4	.	7	.
CCOc1ccc(C2C(=O)N(C3CCCCCC3)CC(=O)N2CCc2ccccc2)cc1OC (stereo unspecified)	1	.	.	.	-12
COc1ccc(Br)cc1/C=C/C(=O)Nc1ccc2ccccc2c1	0	-9	-22	0	-19
COc1ccccc1CN1C(=O)[C@@H]2C(CCC(N)=O)NC3(C(=O)Nc4c3ccc(Cl)c4C)[C@@H]2C1=O (stereo partly specified)	0	0	-3	-1	32*
O=c1oc(-c2ccco2)nc2ccccc12	1	3	36*	-2	6
CC1C(=O)N(Cc2cn(Cc3ccco3)nn2)CCS(=O)(=O)N1Cc1ccc(-c2cccc(N(C)C)c2)cc1 (stereo unspecified)	.	-5	.	-2	.
O=C(CNS(=O)(=O)c1ccccc1)OCC(=O)c1ccc(F)cc1	-2	-6	-16	-4	36*
CN(C)S(=O)(=O)c1ccc(Cl)c(NC(=O)CN2CCCC2)c1	0	-22	36*	-3	-14
COC(=O)[C@H]1[C@H](c2ccccc2)[C@H](C(=O)OC)O[C@H]1c1ccccc1	.	-9	.	-5	.
O=C1OC2(c3ccccc31)c1cc(I)c(O)c(I)c1Oc1c2cc(I)c(O)c1I	105*	.	53*	.	-17
O=C(Cn1ncc2c(=O)oc3ccccc3c21)NCCN1CCN(c2ccccc2F)CC1	37*	-6	-17	-2	-25
Cc1ccc(C(=O)Sc2cccccc2=O)cc1	4	-15	37*	-7	7
Cc1nn2c(=O)cc(COC(=O)c3ccc(NC(=O)c4cccc(Br)c4)cc3)nc2s1	1	.	.	.	4
CCCCCCn1c(-c2ccco2)nc2oc3cc(OC)ccc3c(=O)c2c1=O	-1	-9	-4	-1	30*
COc1ccc(C(=O)NCC2(N3CCN(C)CC3)CCCCC2)cc1	1	.	.	.	-7
COC(=O)c1nn(-c2ccccc2)c2nnc(Cc3ccc(C)cc3)c(=O)n12	0	-7	-4	-4	0
CC(C)(C)NC(=O)C1CCCN(S(=O)(=O)c2ccc(-n3cnnn3)cc2)C1 (stereo unspecified)	0	-5	32*	1	7
Cc1cc(OCc2cc(C(=O)N(C)CCc3cnn(C)c3)no2)cc(C)c1Cl	0	-12	-2	8	-11
